{"source": "PubChem BioAssay (EPA / NIEHS)", "note": "Records with an inconclusive call do not appear. The source made the active and inactive calls. Rule for the calls: active = hit-call score of the fitted dose curve at least 0.9, where 1 is the maximum; inconclusive = response in the unintended direction; inactive = score below 0.9."}
{"target": "chimpanzee Androgen Receptor (AR), AR (gene 747460) (UniProt O97775)", "sequence (O97775 whole entry, looked up)": "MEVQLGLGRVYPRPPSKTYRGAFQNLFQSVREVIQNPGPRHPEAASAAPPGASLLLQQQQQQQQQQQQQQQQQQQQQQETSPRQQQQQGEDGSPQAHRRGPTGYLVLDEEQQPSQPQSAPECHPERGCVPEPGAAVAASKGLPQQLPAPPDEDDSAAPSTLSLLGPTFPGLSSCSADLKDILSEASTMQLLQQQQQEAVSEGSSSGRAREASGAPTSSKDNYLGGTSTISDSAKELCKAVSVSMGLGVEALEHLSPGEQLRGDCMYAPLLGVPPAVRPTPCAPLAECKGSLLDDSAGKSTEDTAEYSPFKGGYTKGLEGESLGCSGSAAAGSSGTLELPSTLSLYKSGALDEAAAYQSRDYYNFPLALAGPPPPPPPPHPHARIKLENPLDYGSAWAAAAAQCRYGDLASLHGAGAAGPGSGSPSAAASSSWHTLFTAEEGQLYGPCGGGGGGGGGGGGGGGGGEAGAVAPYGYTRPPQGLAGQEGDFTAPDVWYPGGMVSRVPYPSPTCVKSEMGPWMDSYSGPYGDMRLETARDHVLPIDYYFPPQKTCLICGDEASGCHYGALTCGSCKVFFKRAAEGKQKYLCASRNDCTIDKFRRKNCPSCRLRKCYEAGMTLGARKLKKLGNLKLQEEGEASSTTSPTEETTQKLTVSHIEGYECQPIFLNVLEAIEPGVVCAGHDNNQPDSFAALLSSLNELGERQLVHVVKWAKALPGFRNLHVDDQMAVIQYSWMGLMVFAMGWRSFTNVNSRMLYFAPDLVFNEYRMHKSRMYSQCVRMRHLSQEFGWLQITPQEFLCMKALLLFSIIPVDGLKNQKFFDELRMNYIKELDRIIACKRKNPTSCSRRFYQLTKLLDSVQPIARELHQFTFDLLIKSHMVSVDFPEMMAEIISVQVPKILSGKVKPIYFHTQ", "assay": "NVS_NR_cAR: NovaScreen (NVS) Nuclear Receptor Binding Assay for chimpanzee Androgen Receptor (AR) (AID 2283346);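 note: a loss of bound radioligand signal versus DMSO counts as binding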", "summary_of_the_method": "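Radioligand binding to chimpanzee AR expressed in Sf9/Sf21 cells, cell-free, measured 72 h after dosing by lysate-based scintillation counting. Loss of signal vs DMSO; initial duplicate screen at 25 uM, actives retested in concentration series.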"}
{"molecule": "CCCCC(CC)COC(=O)CC(C(=O)OCC(CC)CCCC)S(=O)(=O)O", "note": "(centres undefined)", "AC50": "17.7 µM (active)"}
{"molecule": "CNCc1cc(F)ccc1Oc1ccc(Cl)c(Cl)c1", "AC50": "16.6 µM (active)"}
{"molecule": "COc1ccc(S(=O)(=O)N2C(=O)[C@@](c3ccccc3OC)(N3C[C@H](O)C[C@H]3C(=O)N(C)C)c3cc(Cl)ccc32)c(OC)c1", "AC50": "13.8 µM (active)"}
{"molecule": "Nc1ccc2c(c1)C(=O)c1ccccc1C2=O", "AC50": "19.8 µM (active)"}
{"molecule": "Cc1nc(-c2ccc3c(c2)CCN(CCC2CCC(NC(=O)/C=C/c4ccc(F)cc4)CC2)CC3)no1", "note": "(centres undefined)", "outcome": "inactive"}
{"target": "Estrogen receptor (Homo sapiens) (UniProt P03372)", "sequence (P03372 whole entry, looked up, the tested form may be a part)": "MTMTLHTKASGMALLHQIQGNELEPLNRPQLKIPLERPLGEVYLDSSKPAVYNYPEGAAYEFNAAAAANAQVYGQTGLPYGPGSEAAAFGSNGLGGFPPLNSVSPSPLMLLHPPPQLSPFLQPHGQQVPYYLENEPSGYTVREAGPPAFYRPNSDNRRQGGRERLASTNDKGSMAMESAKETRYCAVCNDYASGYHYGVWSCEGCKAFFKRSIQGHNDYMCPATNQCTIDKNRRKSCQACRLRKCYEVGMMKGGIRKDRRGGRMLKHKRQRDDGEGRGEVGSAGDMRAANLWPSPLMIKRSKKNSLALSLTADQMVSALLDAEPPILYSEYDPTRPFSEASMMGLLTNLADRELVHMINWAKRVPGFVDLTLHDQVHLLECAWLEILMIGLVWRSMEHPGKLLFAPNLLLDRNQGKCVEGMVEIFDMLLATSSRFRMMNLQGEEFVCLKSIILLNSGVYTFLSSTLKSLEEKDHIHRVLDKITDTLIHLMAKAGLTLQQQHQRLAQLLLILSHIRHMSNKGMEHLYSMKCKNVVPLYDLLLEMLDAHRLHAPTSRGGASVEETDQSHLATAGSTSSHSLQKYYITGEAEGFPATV", "assay": "NVS_NR_hER: NovaScreen (NVS) Nuclear Receptor Binding Assay for human Estrogen Receptor (ER) (AID 2283348)", "summary_of_the_method": "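MCF7-derived receptor extract, radiolabelled ligand, competitive displacement. Read: scintillation counts at 18 h. DMSO = negative control/baseline. Primary 25 uM duplicate; follow-up concentration–response.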"}
{"molecule": "CCOc1ccc2c(c1)C(C)=CC(C)(C)N2", "AC50": "39.2 µM (active)"}
{"molecule": "CCCc1cc(=O)[nH]c(=S)[nH]1", "AC50": "11.2 µM (active)"}
{"molecule": "CCCCC(CC)COC(=O)CC(C(=O)OCC(CC)CCCC)S(=O)(=O)O", "note": "(centres undefined)", "outcome": "inactive"}
{"molecule": "COc1cc(C=O)ccc1O", "AC50": "38.6 µM (active)"}
{"molecule": "Cc1cccc(Nc2cc(Cl)nc(SCC(=O)O)n2)c1C", "outcome": "inactive"}
{"molecule": "COc1ccc2c(c1)c(CC(=O)O)c(C)n2C(=O)c1ccc(Cl)cc1", "outcome": "inactive"}
{"molecule": "COC(=O)c1ccc(O)cc1", "outcome": "inactive"}
{"molecule": "O=C(O)Cc1ccccc1Nc1c(Cl)cccc1Cl", "outcome": "inactive"}
{"molecule": "COc1ccc(S(=O)(=O)N2C(=O)[C@@](c3ccccc3OC)(N3C[C@H](O)C[C@H]3C(=O)N(C)C)c3cc(Cl)ccc32)c(OC)c1", "outcome": "inactive"}
{"molecule": "Nc1ccc2c(c1)C(=O)c1ccccc1C2=O", "outcome": "inactive"}
{"molecule": "CCCCCCC(=O)OCC", "outcome": "inactive"}
{"molecule": "Cc1nc(-c2ccc3c(c2)CCN(CCC2CCC(NC(=O)/C=C/c4ccc(F)cc4)CC2)CC3)no1", "note": "(centres undefined)", "outcome": "inactive"}
{"molecule": "CCCCCCCCCCCCCCCCCC(=O)O", "AC50": "17.2 µM (active)"}
{"target": "Estrogen receptor (Homo sapiens) (UniProt P03372)", "assay": "OT_ER_ERaERa_1440: Odyssey Thera (OT) 24-hour HEK293T Protein-Complementation Assay for Estrogen Receptor-alpha/-alpha Homodimer (AID 2283349);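 note: hits raise fluorescence above DMSO for agonists and antagonists alike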", "summary_of_the_method": "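Cells (HEK293T) carrying the fragment-tagged ERα LBD (aa 310-547) pair are treated with chemical for 24 hours. Nuclear and/or cytoplasmic fluorescence is then quantified on a laser scanning cytometer. Activity is scored as signal gain against DMSO.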"}
{"molecule": "CCCCc1ccc2c(n1)[C@@H](c1ccc(OC)cc1C[C@H](C)C(=O)O)[C@H](C(=O)O)[C@H]2c1ccc2c(c1)OCO2", "outcome": "inactive"}
{"molecule": "CCOc1ccc2c(c1)C(C)=CC(C)(C)N2", "outcome": "inactive"}
{"molecule": "COc1cc(-c2nc(NC(=O)c3cc4cc(C)cc(C)c4n3CC(=O)O)sc2CCC2CCCCC2)c(OC)cc1Cl", "outcome": "inactive"}
{"molecule": "Cc1ccc(Cl)cc1", "outcome": "inactive"}
{"molecule": "Nc1ccccc1N", "outcome": "inactive"}
{"molecule": "CCCc1cc(=O)[nH]c(=S)[nH]1", "outcome": "inactive"}
{"molecule": "CCCCC(CC)COC(=O)CC(C(=O)OCC(CC)CCCC)S(=O)(=O)O", "note": "(centres undefined)", "outcome": "inactive"}
{"molecule": "COc1cc(C=O)ccc1O", "outcome": "inactive"}
{"molecule": "CCCCCCCC=O", "outcome": "inactive"}
{"molecule": "Cc1cccc(Nc2cc(Cl)nc(SCC(=O)O)n2)c1C", "outcome": "inactive"}
{"molecule": "CCc1c(C(=O)NN2CCCCC2)nn(-c2ccc(Cl)cc2Cl)c1-c1ccc(Br)cc1", "outcome": "inactive"}
{"molecule": "COc1ccc2c(c1)c(CC(=O)O)c(C)n2C(=O)c1ccc(Cl)cc1", "outcome": "inactive"}
{"molecule": "CNCc1cc(F)ccc1Oc1ccc(Cl)c(Cl)c1", "outcome": "inactive"}
{"molecule": "COC(=O)c1ccc(O)cc1", "outcome": "inactive"}
{"molecule": "Oc1ccc2ccccc2c1N=Nc1ccccc1", "outcome": "inactive"}
{"molecule": "O=C(O)Cc1ccccc1Nc1c(Cl)cccc1Cl", "outcome": "inactive"}
{"molecule": "COc1ccc(S(=O)(=O)N2C(=O)[C@@](c3ccccc3OC)(N3C[C@H](O)C[C@H]3C(=O)N(C)C)c3cc(Cl)ccc32)c(OC)c1", "outcome": "inactive"}
{"molecule": "CN[C@H]1CC[C@@H](c2ccc(Cl)c(Cl)c2)c2ccc(S(N)(=O)=O)cc21", "outcome": "inactive"}
{"molecule": "Nc1ccc2c(c1)C(=O)c1ccccc1C2=O", "outcome": "inactive"}
{"molecule": "O=C(OCCCCCOC(=O)c1ccccc1)c1ccccc1", "outcome": "inactive"}
{"molecule": "CCCCCCC(=O)OCC", "outcome": "inactive"}
{"molecule": "Cc1ccc(C(C)C)c(O)c1", "outcome": "inactive"}
{"molecule": "CCCCCCCCCCC", "outcome": "inactive"}
{"molecule": "O=[N+]([O-])C(CO)(CO)CO", "outcome": "inactive"}
{"molecule": "Cc1nc(-c2ccc3c(c2)CCN(CCC2CCC(NC(=O)/C=C/c4ccc(F)cc4)CC2)CC3)no1", "note": "(centres undefined)", "outcome": "inactive"}
{"molecule": "CCCCCCCCCCCC(=O)OC", "outcome": "inactive"}
{"molecule": "CC(C)c1ccc(C(=O)N=C(N)N)cc1S(C)(=O)=O", "outcome": "inactive"}
{"molecule": "CCCCCCCCCCCCCCCCCC(=O)O", "outcome": "inactive"}
{"target": "Bile acid receptor (Homo sapiens) (UniProt Q96RI1)", "sequence (Q96RI1 whole entry, looked up)": "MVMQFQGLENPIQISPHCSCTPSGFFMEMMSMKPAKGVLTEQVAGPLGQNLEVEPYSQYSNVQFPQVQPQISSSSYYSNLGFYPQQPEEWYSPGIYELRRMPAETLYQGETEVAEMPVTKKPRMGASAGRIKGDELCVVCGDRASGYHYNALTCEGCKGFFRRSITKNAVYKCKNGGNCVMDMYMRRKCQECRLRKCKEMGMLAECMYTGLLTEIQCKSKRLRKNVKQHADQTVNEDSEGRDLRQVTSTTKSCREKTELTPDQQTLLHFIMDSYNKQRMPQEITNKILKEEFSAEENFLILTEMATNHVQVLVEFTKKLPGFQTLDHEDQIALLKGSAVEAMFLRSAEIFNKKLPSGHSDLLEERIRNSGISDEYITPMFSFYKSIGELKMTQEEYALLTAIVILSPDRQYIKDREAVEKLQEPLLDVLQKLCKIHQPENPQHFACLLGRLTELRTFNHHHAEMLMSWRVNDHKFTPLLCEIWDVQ", "assay": "NVS_NR_hFXR_Antagonist: NovaScreen (NVS) Nuclear Receptor Binding Assay for human Farnesoid X Receptor Antagonism (FXR) (AID 2283350)", "summary_of_the_method": "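Antagonist-format time-resolved FRET binding assay with extracted human receptor protein, read 1 hour after compound addition. Compounds first screened at 25 uM in duplicate, then actives tested in concentration series, with loss of signal relative to DMSO.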"}
{"molecule": "COc1cc(-c2nc(NC(=O)c3cc4cc(C)cc(C)c4n3CC(=O)O)sc2CCC2CCCCC2)c(OC)cc1Cl", "outcome": "inactive"}
{"molecule": "Cc1ccc(Cl)cc1", "outcome": "inactive"}
{"molecule": "COc1cc(C=O)ccc1O", "outcome": "inactive"}
{"molecule": "Cc1nc(-c2ccc3c(c2)CCN(CCC2CCC(NC(=O)/C=C/c4ccc(F)cc4)CC2)CC3)no1", "note": "(centres undefined)", "outcome": "inactive"}
{"molecule": "CCCCCCCCCCCC(=O)OC", "outcome": "inactive"}
{"target": "Estrogen receptor (Homo sapiens) (UniProt P03372)", "assay": "OT_ER_ERaERa_0480: Odyssey Thera (OT) 8-hour HEK293T Protein-Complementation Assay for Estrogen Receptor-alpha/-alpha Homodimer (AID 2283351);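 note: rise in fluorescence from reassembled reporter fragments on ERα LBD homodimer in nucleus or whole cell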", "summary_of_the_method": "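Measures ERα LBD (aa 310-547) homodimer complementation in stably transfected HEK293T at 8 h post-dose, with fluorescence intensity quantified on a laser scanning cytometer relative to DMSO controls.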"}
{"molecule": "CCCCc1ccc2c(n1)[C@@H](c1ccc(OC)cc1C[C@H](C)C(=O)O)[C@H](C(=O)O)[C@H]2c1ccc2c(c1)OCO2", "outcome": "inactive"}
{"molecule": "CCOc1ccc2c(c1)C(C)=CC(C)(C)N2", "outcome": "inactive"}
{"molecule": "COc1cc(-c2nc(NC(=O)c3cc4cc(C)cc(C)c4n3CC(=O)O)sc2CCC2CCCCC2)c(OC)cc1Cl", "outcome": "inactive"}
{"molecule": "Cc1ccc(Cl)cc1", "outcome": "inactive"}
{"molecule": "Nc1ccccc1N", "outcome": "inactive"}
{"molecule": "CCCc1cc(=O)[nH]c(=S)[nH]1", "outcome": "inactive"}
{"molecule": "COc1cc(C=O)ccc1O", "outcome": "inactive"}
{"molecule": "CCCCCCCC=O", "outcome": "inactive"}
{"molecule": "Cc1cccc(Nc2cc(Cl)nc(SCC(=O)O)n2)c1C", "outcome": "inactive"}
{"molecule": "CCc1c(C(=O)NN2CCCCC2)nn(-c2ccc(Cl)cc2Cl)c1-c1ccc(Br)cc1", "outcome": "inactive"}
{"molecule": "CNCc1cc(F)ccc1Oc1ccc(Cl)c(Cl)c1", "outcome": "inactive"}
{"molecule": "COC(=O)c1ccc(O)cc1", "outcome": "inactive"}
{"molecule": "Oc1ccc2ccccc2c1N=Nc1ccccc1", "outcome": "inactive"}
{"molecule": "COc1ccc(S(=O)(=O)N2C(=O)[C@@](c3ccccc3OC)(N3C[C@H](O)C[C@H]3C(=O)N(C)C)c3cc(Cl)ccc32)c(OC)c1", "outcome": "inactive"}
{"molecule": "CN[C@H]1CC[C@@H](c2ccc(Cl)c(Cl)c2)c2ccc(S(N)(=O)=O)cc21", "outcome": "inactive"}
{"molecule": "O=C(OCCCCCOC(=O)c1ccccc1)c1ccccc1", "outcome": "inactive"}
{"molecule": "CCCCCCC(=O)OCC", "outcome": "inactive"}
{"molecule": "Cc1ccc(C(C)C)c(O)c1", "outcome": "inactive"}
{"molecule": "CCCCCCCCCCC", "outcome": "inactive"}
{"molecule": "O=[N+]([O-])C(CO)(CO)CO", "outcome": "inactive"}
{"molecule": "Cc1nc(-c2ccc3c(c2)CCN(CCC2CCC(NC(=O)/C=C/c4ccc(F)cc4)CC2)CC3)no1", "note": "(centres undefined)", "outcome": "inactive"}
{"molecule": "CCCCCCCCCCCC(=O)OC", "outcome": "inactive"}
{"molecule": "CCCCCCCCCCCCCCCCCC(=O)O", "outcome": "inactive"}
